# Measurements from PubChem BioAssay (NCI).
# About 83,000 compounds went through this panel and 20% of them were active in at least one assay; those are over-represented in the sample as a whole.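 Negative percent growth values reflect cell death: -40 means 40% of the cells present at the start died, and -100 means all died.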 Values without a mark were called inactive. Active and inactive are the calls of the source. The calls were made as follows: active = growth percent below 10; inactive = the rest.
# Tested on: HL-60(TB) leukemia
# Test: NCI-60 one-dose screen, 48 h (100 = growth as untreated, 0 = no growth, -100 = all killed)
# Conditions: 10 µM unless noted
row,Structure (SMILES),growth
1,COc1cc(/C=N/NC(=O)Cn2c(C(C)C)nc3ccccc32)ccc1O,85.2%
2,O=C(C[Si](CC(=O)c1cccc(C(F)(F)F)c1)CC(=O)c1cccc(C(F)(F)F)c1)c1cccc(C(F)(F)F)c1,-40.8% (active)
3,CN(C)CCC(O)(Cc1ccccc1)c1ccccc1 (stereo unspecified),85%
4,COc1ccc(-c2cc(-c3cc(-c4ccc(OC)cc4)nc(N)n3)nc(N)n2)cc1,83.6%
5,CCCCC#Cc1c(I)n(C2OC(CO[Si](C)(C)C(C)(C)C)C3OC(C)(C)OC32)c(=O)n(C(=O)c2ccccc2)c1=O (stereo unspecified),20.4%
6,COc1ccc(/C=C/C(=O)c2ccc(Nc3nc(NCCO)nc(Nc4ccc(Cl)cc4)n3)cc2)cc1,94%
7,CC(=O)Nc1nc(C)c(C(=O)N/N=C/c2cccn2C)s1,112%
8,COc1cc(OC)c(NC(=O)c2cc3ccccc3cc2O)cc1Cl,22%
9,COc1ccc(Nc2ncc(Br)c(NCCCNC(=O)c3cccs3)n2)cc1,17.7%
10,CN(C)c1ccc(C(=S)c2ccc(N(C)C)cc2)cc1,62.8%
11,Cc1cc(C)c2c(N)c3cccc(C)c3nc2n1,-19.1% (active)
12,CCOC(=O)CCN(CC(C)C)C(=S)Nc1ccccc1,97.2%
13,Cn1cc(C2=C(c3cccc4ccccc34)C(=O)NC2=O)c2cc(Br)ccc21,107%
14,COc1cc2nc(Nc3ccc(F)cc3)nc(N)c2cc1OC,79.4%
15,CSC1=NCCCC1,99.8%
16,Nc1cc(N)c2nc(NCCc3ccc(Cl)c(Cl)c3)cnc2c1,-74.3% (active)
17,CN1CCN(c2nc(NCCNc3ccnc4cc(Cl)ccc34)c3ccccc3n2)CC1,-63.3% (active)
18,COc1ccc(OC)c(NC(=O)c2cc3oc4ccccc4c3cc2O)c1,121%
19,CCN1CC(CCN2CCOCC2)C(C(c2ccccc2)c2ccccc2)C1=O (stereo unspecified),113%
20,Cc1cc(=O)c2cc3nc(-c4cccnc4)oc3c(Br)c2o1,84.9%
21,CN1CCN(Cc2cc(NC(=O)c3cccc(C#Cc4cccc5[nH]nc(N)c45)c3)cc(C(F)(F)F)c2)CC1,0.0221% (active)
22,COc1ccc2c(c1)c(-c1nc(-c3cn(C)c4ncccc34)cs1)cn2CCCN1CCCCC1,4.1% (active)
23,COc1cccc(NC(=O)c2sc3nc4c(cc3c2N)C(O)CCC4)c1 (stereo unspecified),-16.8% (active)
24,CC(=O)Oc1cccc(S(=O)(=O)n2cc(C(=O)C(=O)Nc3ccncc3)c3ccccc32)c1,56.1%
25,COCCOCCOCCOCCOc1ccc2c(c1)C(=O)c1nc3ncccc3c(=O)n1-2,-64.6% (active)
26,O=C(Nc1nc2ccccc2s1)c1cc(-c2ccc(F)cc2)n2nc(-c3ccccc3)cc2n1,107%
